# FBW7 activator – human FBW7 E3 ligase activation, primary screen; Q969H0; normalized activity (activation), % at 26.1 µM; AID 1259310; hit rate 0.13% among 650,000; AlphaScreen FBW7–phospho-cyclin E peptide binding, activator screen; in the data active means normalized activity above about 1.9%;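 further: purified mutant Fbw7 with reduced substrate affinity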
# Target sequence (Q969H0 whole entry, looked up): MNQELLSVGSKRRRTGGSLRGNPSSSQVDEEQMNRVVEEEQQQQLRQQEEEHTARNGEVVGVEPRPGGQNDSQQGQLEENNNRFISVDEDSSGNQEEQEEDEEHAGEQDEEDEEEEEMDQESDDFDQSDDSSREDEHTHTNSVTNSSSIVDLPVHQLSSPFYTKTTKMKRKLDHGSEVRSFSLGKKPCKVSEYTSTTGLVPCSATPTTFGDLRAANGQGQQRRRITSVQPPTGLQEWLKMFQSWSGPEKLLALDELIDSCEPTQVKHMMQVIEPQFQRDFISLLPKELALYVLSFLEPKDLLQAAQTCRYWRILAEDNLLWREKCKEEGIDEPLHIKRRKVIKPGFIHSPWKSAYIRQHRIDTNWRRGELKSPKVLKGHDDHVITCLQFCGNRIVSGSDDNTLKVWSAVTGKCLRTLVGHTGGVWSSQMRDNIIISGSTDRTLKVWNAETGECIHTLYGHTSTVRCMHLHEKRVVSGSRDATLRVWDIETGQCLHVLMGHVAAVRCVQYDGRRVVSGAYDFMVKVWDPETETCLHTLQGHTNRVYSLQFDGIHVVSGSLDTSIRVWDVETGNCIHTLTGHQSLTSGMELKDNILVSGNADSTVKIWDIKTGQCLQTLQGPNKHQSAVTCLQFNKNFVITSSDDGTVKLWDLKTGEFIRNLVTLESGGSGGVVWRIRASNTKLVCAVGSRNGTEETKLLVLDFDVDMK
# GPR151 activ – human GPR151 activation. hit rate 1% among 650,000. activation, % at 11.2 µM. PathHunter beta-arrestin GPR151 cells, luminescence; in the data active means activation above about 4.9%;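 further: 0% = median of compound wells and 100% = cells with positive control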
# TEAD-YAP block – TEAD-YAP interaction inhibition. inhibition, % at 9.12 µM. hit rate 1.4% among 640,000. HEK-TIYL cells, TEAD-Gal4/YAP UAS-luciferase luminescence; in the data active means inhibition above about 32%;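 further: 0% = median of test compound wells and 100% = reference inhibitor wells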
# MITF inh – human MITF inhibition, primary screen; AlphaScreen MITF homodimerization, bead proximity signal; inhibition, % at 2.6 µM; hit rate 0.91% among 650,000; in the data active means inhibition above about 50%;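 further: 0% = vehicle wells with protein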
# GPR151 confirm – confirmation of human GPR151 activators | GPR151 PathHunter beta-arrestin cells, luminescence, 90 min; % of EA-reagent control over plate median | activation, % at 11.2 µM | shares compounds with GPR151 activ | 6,700 tested, under 10 active;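 active means mean percent activation across replicates above the confirmation screen cutoff of 4.91%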
# GPR119 counter – counter-screen for GPR151 activators: effect on human GPR119. shares compounds with GPR151 activ. activation, % at 11.2 µM. hit rate 0.3% among 6,700. GPR119 PathHunter beta-arrestin cells, luminescence, 90 min; 0 = compound-well median, 100 = enzyme-acceptor control. AID 1508611;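 active means mean percent activation in the counterscreen above 29.09%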;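 further: counterscreen on off-target GPR119 to flag nonselective hits from the GPR151 activator screen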
# Numbers without * were called inactive; nt = not tested or not shown; ! = a repeat was not active. Rows were chosen to be rich in hits. Some 3.5% of all compounds tested hit in one or more screens of this group.
SMILES,FBW7 activator,GPR151 activ,TEAD-YAP block,MITF inh,GPR151 confirm,GPR119 counter
COc1cccc(-c2ccc(=O)n(CC(=O)Nc3ccc(Cl)c(C(F)(F)F)c3)n2)c1,0,18*,-2,-7,1,-1
Nc1c(Br)cc(Br)cc1CNC1CCC(O)CC1 (configuration not stated),0,5.7*!,-1,-14,0,7
Cc1ccccc1N(C)S(=O)(=O)c1nnc(NC(=O)c2ccccc2F)s1,0,1,-1,10,nt,nt
CC(O)CCc1nc2ccc([N+](=O)[O-])cc2[nH]1 (configuration not stated),0,5.1*,-10,0,-1,-4
CCN(CC)CCNCC(=O)N1CCCc2ccccc21,0,8.3*,5,20,0,0
N#Cc1ccc(C(=O)C(=O)c2ccccc2)cc1C#N,1,-1,-7,0,nt,nt
COc1cc(C2c3c(oc4ccc(F)cc4c3=O)C(=O)N2c2nccs2)ccc1O (configuration not stated),0,6.2*,8,9,-1,4
O=C(CSc1nccn2nc(-c3ccc(F)cc3)cc12)Nc1cccc(F)c1,0,-1,11,4,nt,nt
CCCCOC(=O)C1=C(C)NC2=C(C(=O)CC(C)(C)C2)C1c1cccc(Cl)c1Cl (configuration not stated),0,1,10,-6,nt,nt
COC(=O)c1ccc(OCC2c3cc(OC)c(OC)cc3CCN2C(=O)CC(C)C)cc1 (configuration not stated),0,2,-20,-1,nt,nt
CN1CCN(C(c2ccccc2)c2ccc(Cl)cc2)CC1 (configuration not stated),0,6.4*!,-4,11,0,-5
Cc1ccc(-c2c(N3CCCCC3)c(=O)c2=O)cc1,0,6.8*,0,-3,0,-11
COc1ccc(C(=O)Cn2c(CN3CCCCC3)nc3ccccc3c2=O)cc1,0,6.1*,-10,-2,0,-7
Cc1ccc(S(=O)(=O)NCc2ccc(/C=C(/C#N)C(=O)Nc3ccc(F)cc3)o2)cc1,0,0,-16,-9,nt,nt
CCc1ccccc1NC(=O)CSc1nc2cc(C(=O)NCCOC)ccc2c(=O)n1Cc1ccco1,1,1,12,6,nt,nt
COc1cccc(-c2nnc3n2N=C(c2cccc([N+](=O)[O-])c2)CS3)c1,0,13*,16,-7,-1,-9
CCN(CC)CCNc1nc2c(c(=O)n(C)c(=O)n2C)n1Cc1cccc(F)c1,0,-1,3,16,nt,nt
CC(C)n1c(Nc2ccc3ncccc3c2)nc2c(NCCc3ccc(O)cc3)ncnc21,0,5.1*,-1,0,0,-5
O=C(NCc1ccccn1)c1cccc(OC2CCN(Cc3ccon3)CC2)c1,0,0,-1,-7,nt,nt
COc1ccc(CNC(=O)CCc2ccc(S(=O)(=O)NCC(C)C)cc2)cc1,0,0,2,4,nt,nt
O=C(CSc1cn(CC(=O)N2CCOCC2)c2ccccc12)Nc1ccc(Cl)cc1,0,-1,-29,-2,nt,nt
COc1ccc(NC(=O)c2c(NCc3cccnc3)sc3c2CCC3)c(OC)c1,0,0,5,9,nt,nt
Cc1cc(C)cc(C(=O)Nc2c3c(nn2-c2ccc(F)cc2)CSC3)c1,0,1,18,2,nt,nt
Cc1ccc(-c2csc3nnc(SCC(=O)NC(N)=O)n23)cc1,0,6.3*,1,7,3,-3
Cc1cc(Nc2ccc(F)c(Cl)c2)nc(-n2nc(C)cc2C)n1,1,-1,6,15,nt,nt
SMILES,FBW7 activator,GPR151 activ,TEAD-YAP block,MITF inh,GPR151 confirm,GPR119 counter
CCS(=O)(=O)N1CCN(Cc2ccccc2[N+](=O)[O-])CC1,0,0,2,-1,nt,nt
O=C(CCCCCNC(=O)c1ccccc1)N/N=C/c1ccccc1O,0,9.6*,10,13,1,11
Oc1c(C(Nc2nccs2)c2cccs2)ccc2cccnc12 (configuration not stated),-1,-2,26,33,nt,nt
C=CCOC(=O)C1=C(C)NC(C)=C(C(=O)OCC=C)C1c1cn(-c2ccccc2)nc1-c1ccc(Br)cc1,1,5.0*,-4,-7,0,8
Cc1ccc(N2C(=O)CC(Sc3nc(C)cc(C(F)(F)F)c3C#N)C2=O)cc1 (configuration not stated),0,-3,-10,18,nt,nt
Oc1oc(-c2ccccc2Br)nc1C=Nc1ccccc1Cl,0,5.0*,3,-7,0,3
Clc1ncnc2c1oc1ccccc12,0,9.1*,1,5,1,-3
Cc1cc(C)c2c(c1)[nH]c1nnc(SCC(=O)Nc3ccc(C(F)(F)F)cc3)nc12,0,-2,-9,-10,nt,nt
COc1ccc(/C=C(\C#N)C(=O)Nc2ccccn2)cc1,0,5.1*,2,4,1,6
O=C(CSc1nc2ccccc2c(=O)n1NC(=O)c1ccc(F)cc1)NC1CCCCC1,1,-2,17,11,nt,nt
CC1=C(C(=O)OCC(C)C)C(c2ccc3c(c2)OCO3)NC(=O)N1 (configuration not stated),0,5.9*,-2,11,0,5
Cc1ccc(-n2ncc3c(SCC(=O)Nc4ccc(C(N)=O)cc4)ncnc32)c(C)c1,0,5.3*,8,3,1,0
CCN1CCN(S(=O)(=O)c2ccc3c(c2)SC(C)CN3C(C)=O)CC1 (configuration not stated),0,6.1*,6,-3,0,-2
CC(C)CN(Cc1c(O)ccc2c1oc(=O)c1ccccc12)CC(C)C,0,-2,-3,1,nt,nt
O=C1NC2(CCN(Cc3cccs3)CC2)Oc2ccccc21,0,-1,3,-9,nt,nt
COc1ccc(/C=C\C(=O)Nc2c3c(nn2-c2cccc(Cl)c2)CSC3)cc1OC,0,0,-13,-9,nt,nt
CC#CCN1C(=O)NC(CCc2ccccc2)(C2CCN(C(=O)C#CC)CC2)C1=O (configuration not stated),0,7.0*,3,9,0,4
Cc1noc(/C=C/c2cccs2)c1S(=O)(=O)N1CCCC(C(=O)N2CCCCC2)C1 (configuration not stated),0,5.0*,-2,2,0,5
COc1ccc(C)cc1N(CC(N)=O)S(C)(=O)=O,0,7.7*,2,-3,0,-1
NC(CC(=O)O)C(=O)O (configuration not stated),0,7.8*,-17,12,0,3
O=C1CC(N2CCN(C3CCCCC3)CC2)C(=O)N1c1ccc(Cl)cc1 (configuration not stated),0,6.8*,-7,-15,1,-2

# From PubChem
